Pf Dd2 inh – blocks growth of Plasmodium falciparum Dd2 parasites. AID 1159554. P. falciparum Dd2 growth, SYBR Green, 72 h; hits give low values. activity change, % at 10 µM. actives 2.3% (n = 94,000); in the data active means activity change below about -80%; inconclusive means no clear call, values can overlap the other calls
C diff growth – C. difficile growth inhibition; Clostridium difficile clinical isolate growth, OD600, 24 h; hits give low values; growth activity, negative = inhibition, % at 16 µg/mL (by protocol); actives 0.25% (n = 86,000);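 active means mean growth activity at or below -80% and every replicate also at or below -80%; inconclusive means mean at or below -80% but some replicate above -80%; inactive means mean growth activity above -80%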
T cruzi growth-1 – blocks T. cruzi growth in NIH3T3 culture. T. cruzi beta-gal in NIH3T3, GalScreen luminescence, 90 h. inhibition, % at 8.34 µM. actives 5.9% (n = 77,000). AID 624255;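 active means mean inhibition above about 93%, with at least 55% of replicates each passing it, limit read from the data, passing the limit was not always enough; inconclusive means only one of those two conditions holds; inactive means neither condition holds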
T cruzi growth-2 – blocks T. cruzi growth in NIH3T3 host cells. T. cruzi beta-gal in NIH3T3, GalScreen luminescence, 90 h. actives 72% (n = 5,600). inhibition, % at 8.35 µM. AID 651739. shares compounds with T cruzi growth-1;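 active means mean replicate inhibition above about 95% and at least 55% of replicates individually reaching it, limit read from the data; inconclusive means only one of the two criteria is met; inactive means neither criterion is met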
T cruzi growth-3 – Trypanosoma cruzi proliferation inhibition; T. cruzi beta-gal in NIH3T3, GalScreen luminescence, 90 h; inhibition, % at 2.09 µM; AID 651740; shares compounds with T cruzi growth-1; actives 21% (n = 5,600);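 active means mean inhibition above about 95%, with at least 55% of replicates also reaching it, limit read from the data; inconclusive means meets just one of the two conditions; inactive means meets neither condition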
NIH3T3 tox – cytotoxicity in mouse NIH/3T3 fibroblasts; actives 14% (n = 5,600); cytotoxicity (signal decrease), % at 8.35 µM; shares compounds with T cruzi growth-1; NIH/3T3 viability, CellTiter-Glo ATP luminescence, 90 h;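 active means mean signal decrease across replicates above about 35% based on untreated-well scatter, with enough replicates individually passing, limit read from the data; inconclusive means no rule stated though some were filed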
NIH3T3 tox 2 – kills mouse NIH/3T3 fibroblasts; shares compounds with T cruzi growth-1; NIH/3T3 viability, CellTiter-Glo ATP luminescence, 90 h; AID 651744; actives 56% (n = 5,600); inhibition, % at 24.9 µM;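 active means mean loss of cell viability signal at or above a set limit, and enough replicates individually reaching it; inconclusive means meets only the mean limit or only the replicate share; inactive means meets neither condition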
Hits are given with their value; n = inactive; u = inconclusive; x = not tested or not shown; + = active, no number. Hits are enriched below; roughly 6.7% of the tested compounds scored in any of these assays.

SMILES	Pf Dd2 inh	C diff growth	T cruzi growth-1	T cruzi growth-2	T cruzi growth-3	NIH3T3 tox	NIH3T3 tox 2
COc1ccc(NC(=O)Nc2ccc3c(c2)C(=O)N([C@@H](C)CO)C[C@H](C)[C@@H](CN(C)Cc2ccc(C(=O)O)cc2)OCCCC[C@@H](C)O3)cc1	n	n	n	x	x	x	x
CC(C)NC(=O)Nc1cccc2c1O[C@@H](CN(C)C(=O)NC(C)C)[C@@H](C)CN([C@@H](C)CO)C2=O	n	n	n	x	x	x	x
CC(C)C(=O)Nc1ccc2c(c1)C(=O)N(C)[C@H]1CC[C@H](CC(=O)NCc3ccc(F)cc3)O[C@@H]1CO2	n	n	n	x	x	x	x
C[C@H]1CN([C@@H](C)CO)C(=O)c2cccc(N(C)C)c2O[C@H]1CN(C)C(=O)Nc1ccccc1	n	n	n	x	x	x	x
C[C@@H]1CCCCO[C@H](CN(C)Cc2ccccc2)[C@H](C)CN([C@@H](C)CO)C(=O)c2cc(NS(=O)(=O)c3ccc(Cl)cc3)ccc2O1	n	n	102	n	n	n	103
CC(C)C#Cc1ccc([C@@H]2[C@@H](CO)N3CCCCN(CC4CC4)C[C@H]23)cc1	n	n	108	108	n	36	90
C[C@@H]1CN([C@@H](C)CO)C(=O)c2cccc(NS(=O)(=O)c3cn(C)cn3)c2O[C@@H]1CN(C)CC1CC1	n	n	n	x	x	x	x
C[C@@H]1CCCCO[C@@H](CN(C)S(=O)(=O)c2cccs2)[C@@H](C)CN([C@H](C)CO)C(=O)c2cc(NS(=O)(=O)c3ccc(Cl)cc3)ccc2O1	n	n	u	106	n	n	38
N#C[C@H]1[C@@H](c2ccccc2C2=CCCCC2)[C@H](CO)N1S(=O)(=O)c1cccc(F)c1	n	n	x	x	x	x	x
Cc1ccccc1S(=O)(=O)N1CCCCN2[C@@H](CO)[C@H](c3ccc(C#CCN(C)C)cc3)[C@@H]2C1	n	n	n	x	x	x	x
CC(C)NC(=O)N(C)C[C@H]1OCCCC[C@H](C)Oc2ccc(NC(=O)CCC(F)(F)F)cc2C(=O)N([C@H](C)CO)C[C@@H]1C	n	n	n	x	x	x	x
C[C@H](CO)N1C[C@H](C)[C@H](CN(C)S(=O)(=O)c2ccccc2F)Oc2cc(-c3ccncc3)ccc2S1(=O)=O	n	n	x	x	x	x	x
C[C@H](CO)N1C[C@H](C)[C@H](CN(C)Cc2ccccc2)Oc2ncc(C3=CCCC3)cc2C1=O	n	n	n	x	x	x	x
C[C@H]1CN([C@@H](C)CO)C(=O)Cc2cc(NS(=O)(=O)c3ccccc3)ccc2O[C@H]1CN(C)Cc1ccccc1	n	n	n	x	x	x	x
C[C@H](CO)N1C[C@H](C)[C@@H](CN(C)S(=O)(=O)c2cccs2)OCCCC[C@H](C)Oc2ccc(NC(=O)Nc3ccc(C(F)(F)F)cc3)cc2C1=O	n	n	97	102	117	n	26
C[C@@H]1CN([C@H](C)CO)C(=O)c2cc(NC(=O)CCN3CCOCC3)ccc2O[C@H]1CN(C)Cc1ccncc1	n	n	n	x	x	x	x
CS(=O)(=O)N1[C@H](CO)[C@@H](c2ccc(C#CC3CCCC3)cc2)[C@@H]1C#N	n	n	n	x	x	x	x
CN(C)CC(=O)N1[C@@H]2c3ccc(-c4ccccc4)c(=O)n3C[C@@H]2[C@@H](CO)[C@@H]1C(=O)NC1CCC1	x	n	+	n	n	n	n
O=C(C[C@H]1C[C@H]2c3cc(NS(=O)(=O)c4ccc(F)cc4)ccc3O[C@H]2[C@H](CO)O1)NCc1ccc(-c2ccccc2)cc1	n	n	100.6	n	101.0	66.3	67.4
O=C(C[C@H]1C=C[C@@H](NC(=O)Cc2cccnc2)[C@@H](CO)O1)Nc1ccccc1	n	x	n	x	x	x	x
CO[C@H](CN(C)C(=O)Nc1ccc(C(F)(F)F)cc1)[C@@H](C)CN(Cc1ccccc1Cl)[C@@H](C)CO	n	x	101	101	n	47	104
C[C@@H]1CN([C@H](C)CO)S(=O)(=O)c2ccc(C#CCN(C)C)cc2O[C@H]1CN(C)Cc1ccccn1	n	n	u	97	n	n	26
CCCC#Cc1cnc2c(c1)C(=O)N([C@H](C)CO)C[C@H](C)[C@@H](CN(C)C(=O)Nc1c(C)noc1C)O2	n	n	n	x	x	x	x

High-throughput results (PubChem BioAssay)
